In all, about 39,000 compounds went through this assay and about 1,500 (3.8%) were called active. This is one part of a sample in which actives are shown more often than they occur.

This assay relates to HSkMC (human skeletal muscle cells). Kind of assay: cytotoxicity call (relative viability < 0.9). The following applies: 10 µM.
On to `C[C@@H]1CCCCO[C@@H](CN(C)Cc2ccc3c(c2)OCO3)[C@@H](C)CN([C@H](C)CO)C(=O)c2cc(NC(=O)Nc3cccc4ccccc34)ccc2O1`, for which the cytotoxicity call was “inactive”.
In the case of `CC(C)NC(=O)N(C)C[C@H]1Oc2ccc(NC(=O)Cn3cnnn3)cc2CC(=O)N([C@H](C)CO)C[C@@H]1C` it was “inactive”.
In the case of `C[C@H]1CN([C@@H](C)CO)C(=O)c2cc(Br)cnc2O[C@H]1CN(C)S(=O)(=O)c1cccs1` it was “inactive”; in that of `C[C@H](CO)N1C[C@H](C)[C@@H](CN(C)C(=O)Nc2ccc(F)cc2)OCCCC[C@H](C)Oc2ccc(NS(=O)(=O)c3cccs3)cc2C1=O`, “inactive”; in that of `C[C@H](CO)N1C[C@H](C)[C@H](CN(C)C(=O)Nc2ccc(F)cc2)OCCCC[C@H](C)Oc2ccc(NS(=O)(=O)c3ccc(Cl)cc3)cc2C1=O`, “inactive”.
The value for `COc1ccc(cc1)CN1C[C@]2(CCN(CC2)C(=O)Nc2cccc(c2)F)c2c([nH]c3cc(ccc23)OC)[C@@H]1CO` was “inactive”; that for `C[C@H](NC(=O)c1c(N)nn2cccnc12)c1cc2cccc(C#Cc3cnn(C)c3)c2c(=O)n1-c1ccccc1` was “active”; that for `COc1ccccc1CNC(=O)C[C@@H]1C[C@H]2c3cc(NC(=O)C4CCOCC4)ccc3O[C@H]2[C@@H](CO)O1` was “inactive”.
Take `COC(=O)[C@@H]1CCCC1=O`: the cytotoxicity call is “inactive”.
The value for `Cc1noc(C)c1NC(=O)Nc1ccc2c(c1)C(=O)N([C@H](C)CO)C[C@H](C)[C@H](CN(C)C(=O)Cc1ccccc1)OCCCC[C@@H](C)O2` was “inactive”.
The value for `C[C@@H]1CN([C@H](C)CO)C(=O)c2cccc(NC(=O)c3ccc(-c4nccs4)cc3)c2O[C@H]1CN(C)Cc1ccccc1` was “inactive”.
The value for `Cc1noc(C)c1S(=O)(=O)Nc1ccc2c(c1)C(=O)N([C@H](C)CO)C[C@H](C)[C@@H](CN(C)C(=O)Nc1ccc(F)cc1)OCCCC[C@H](C)O2` was “inactive”.
Consider `C[C@@H]1CN([C@H](C)CO)C(=O)c2cc(NS(=O)(=O)c3cccs3)ccc2O[C@@H]1CN(C)Cc1ccc(-c2ccccc2)cc1`, for which the cytotoxicity call is “active”.
The value for `C[C@@H]1CN([C@H](C)CO)C(=O)Cc2cc(NC(=O)Nc3cccc4ccccc34)ccc2O[C@@H]1CN(C)S(=O)(=O)c1ccc(F)cc1` was “inactive”; that for `C[C@@H]1CCCCO[C@H](CN(C)Cc2ccc3c(c2)OCO3)[C@@H](C)CN([C@@H](C)CO)C(=O)c2cc(NC(=O)NC3CCCCC3)ccc2O1` was “inactive”.
In the case of `COc1ccc(S(=O)(=O)Nc2cccc3c2O[C@H](CN(C)Cc2ccncc2)[C@@H](C)CN([C@H](C)CO)C3=O)cc1` it was “inactive”; in that of `C[C@@H]1CN([C@H](C)CO)C(=O)Cc2cc(NC(=O)Nc3cccc4ccccc34)ccc2O[C@H]1CN(C)Cc1ccncc1`, “inactive”; in that of `CCC[C@@H](O)C#Cc1cnc2c(c1)C(=O)N([C@H](C)CO)C[C@H](C)[C@H](CN(C)Cc1ccc3c(c1)OCO3)O2`, “inactive”.
On to `C=CCC[C@H](Cc1ccc(F)cc1)C(=O)OC[C@H]1CCCN1C(=O)[C@@H](CC=C)CC(=O)N(CCO)Cc1ccccc1`, for which the cytotoxicity call is “active”.
The value for `Cc1noc(C)c1S(=O)(=O)N(C)C[C@H]1OCc2cnnn2CCCC(=O)N([C@H](C)CO)C[C@H]1C` was “inactive”; that for `COc1ccc(S(=O)(=O)Nc2ccc3c(c2)CC(=O)N([C@@H](C)CO)C[C@@H](C)[C@H](CN(C)Cc2ccc(Oc4ccccc4)cc2)O3)cc1` was “inactive”.
For the molecule `C[C@H]1CN([C@@H](C)CO)S(=O)(=O)c2ccc(C#CC3(O)CCCC3)cc2O[C@@H]1CN(C)C(=O)Cc1ccncc1`, the cytotoxicity call was “inactive”.
The value for `Nc1nc(Cl)nc2c1ncn2[C@@H]1O[C@H](CO)[C@@H](O)[C@H]1O` was “inactive”; that for `Cc1noc(C)c1S(=O)(=O)Nc1ccc2c(c1)C(=O)N([C@@H](C)CO)C[C@H](C)[C@@H](CN(C)Cc1ccc(Cl)c(Cl)c1)OCCCC[C@H](C)O2` was “inactive”.
`O=C1CN(S(=O)(=O)Cc2ccccc2)C[C@H]2[C@H](c3ccc(C#Cc4ccc(F)cc4)cc3)[C@H](CO)N12`: the cytotoxicity call is “active”.
The value for `COc1ccc(CN(C)C[C@@H]2Oc3ccc(NS(=O)(=O)c4cn(C)cn4)cc3CC(=O)N([C@H](C)CO)C[C@H]2C)cc1` was “inactive”; that for `C[C@H]1CN([C@@H](C)CO)C(=O)Cc2cc(NS(=O)(=O)c3cn(C)cn3)ccc2O[C@@H]1CN(C)S(=O)(=O)c1ccc(Cl)cc1` was “inactive”; that for `CN1CCCCC[C@@H]1C(=O)O` was “inactive”.
The value for `C[C@H](CO)N1C[C@H](C)[C@@H](CN(C)C(=O)CN2CCOCC2)Oc2ncc(C#C[C@@H](C)O)cc2C1=O` was “inactive”; that for `C[C@@H]1CCCCO[C@@H](CN(C)Cc2ccc(Cl)c(Cl)c2)[C@@H](C)CN([C@@H](C)CO)C(=O)c2cc(NC(=O)Nc3ccc4c(c3)OCO4)ccc2O1` was “active”; that for `Nc1cccc(-n2cc(CCC(=O)NO)nn2)c1` was “inactive”.
For `C[C@H](CO)N1C[C@H](C)[C@@H](CN(C)C(=O)Nc2ccc(F)cc2)Oc2c(NC(=O)Nc3cccc4ccccc34)cccc2C1=O`, the cytotoxicity call was “inactive”.
In the case of `Cc1ccc(S(=O)(=O)N(C)C[C@H]2Oc3ccc(NC(=O)Nc4ccc(C(F)(F)F)cc4)cc3C(=O)N([C@H](C)CO)C[C@@H]2C)cc1` it was “inactive”; in that of `Cc1[nH]c(=O)[nH]c(=O)c1S(=O)(=O)N1CCC[C@H](C(=O)NCCc2c[nH]c3ccc(F)cc23)C1`, “inactive”.
In the case of `NC(=O)[C@H]1[C@@H]2C(=O)O[C@@H](c3ccccc3)[C@@H](c3ccccc3)N2[C@@H](c2ccccc2OCCO)[C@]12C(=O)Nc1ccc(C#CC3=CCCCC3)cc12` it was “active”; in that of `CCC(=O)N(C)C[C@@H]1Oc2ncc(C#C[C@H](C)O)cc2C(=O)N([C@H](C)CO)C[C@H]1C`, “inactive”; in that of `Cc1ccc(S(=O)(=O)Nc2ccc3c(c2)C(=O)N([C@H](C)CO)C[C@@H](C)[C@@H](CN(C)Cc2ccc(-c4ccccc4)cc2)O3)cc1`, “active”.
In the case of `C[C@H](CO)N1C[C@H](C)[C@H](CN(C)C(=O)Nc2ccc3c(c2)OCO3)Oc2ccc(NC(=O)Nc3ccc(C(F)(F)F)cc3)cc2CC1=O`, the cytotoxicity call was “inactive”.
In the case of `C[C@H]1CCCCO[C@@H](CN(C)C(=O)Nc2ccc3c(c2)OCO3)[C@@H](C)CN([C@@H](C)CO)C(=O)c2cc(NC(=O)c3ccncc3)ccc2O1` it was “inactive”.
The value for `C[C@@H]1CCCCO[C@H](CN(C)S(C)(=O)=O)[C@H](C)CN([C@@H](C)CO)C(=O)c2cc(NS(=O)(=O)c3cn(C)cn3)ccc2O1` was “inactive”; that for `O=C(OC[C@H]1O[C@@H](OC(=O)c2cc(O)c(O)c(O)c2)[C@H](O)[C@@H](O)[C@@H]1O)c1cc(O)c(O)c(O)c1` was “inactive”; that for `C[C@H]1CCCCO[C@@H](CN(C)Cc2ccccc2)[C@@H](C)CN([C@@H](C)CO)C(=O)c2cc(NC(=O)Nc3cccc4ccccc34)ccc2O1` was “active”.
The value for `CC1=C(C)C(=O)C(CCCCCCCCCC[P+](c2ccccc2)(c2ccccc2)c2ccccc2)=CC1=O` was “active”; that for `C[C@H]1CN([C@@H](C)CO)C(=O)c2cc(NC(=O)Nc3cccc4ccccc34)ccc2O[C@H]1CN(C)Cc1ccc(C(F)(F)F)cc1` was “active”.
Take `COc1cccc(Nc2ncnn3ccc(CN4CC[C@@H](N)[C@H](O)C4)c23)c1`: the cytotoxicity call is “inactive”.
Take `CCC(C)(C)c1ccc(CC(C)CN2CC(C)OC(C)C2)cc1.Cl` (stereo not given): the cytotoxicity call is “inactive”.
On to `COCC(=O)N(C)C[C@@H]1Oc2cc(C#Cc3ccccc3)ccc2S(=O)(=O)N([C@H](C)CO)C[C@H]1C`, for which the cytotoxicity call is “inactive”.
The value for `C[C@@H]1CN(C)C(=O)c2cccc(NC(=O)c3ccncc3)c2O[C@H]1CN(C)Cc1ccc(Oc2ccccc2)cc1` was “inactive”; that for `C[C@H]1CN([C@@H](C)CO)C(=O)c2ccccc2-c2ccccc2CO[C@H]1CN(C)Cc1ccc(Oc2ccccc2)cc1` was “inactive”; that for `C=c1cc(C)ccc1=C1NN=C(NC(=O)CC)O1` was “inactive”.
As for `C[C@@H]1CN([C@H](C)CO)C(=O)Cc2cc(NC(=O)Nc3ccc4c(c3)OCO4)ccc2O[C@@H]1CN(C)Cc1ccc(-c2ccccc2)cc1`, the cytotoxicity call is “active”.
For `C[C@@H]1CN([C@@H](C)CO)S(=O)(=O)c2ccc(C#Cc3ccc(F)cc3)cc2O[C@@H]1CN(C)S(C)(=O)=O`, the cytotoxicity call is “inactive”.

The record behind these values is the antibiotic and cytotoxicity screens of Wong et al. (2023).
